From the supplement of paper PMC7366291
Structures can show the parent of a compound that is named as a salt. ± gives the standard deviation of the averaged measurements.

The compounds below were run on Danio rerio Tg(wt1b:EGFP) embryo, pronephros (assay: glomerular width (mean of left and right), fold change vs DMSO control; higher = wider glomerulus). Details: 25 µM; exposure: 24-48 hpf.
How it was run: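 Every feature is expressed as a fold change relative to the averaged DMSO-treated embryos of the same day. The exposure ran from 24 to 48 hpf at 28.5°C, with dechorionated Tg(wt1b:EGFP) zebrafish embryos in HEPES-buffered E3 containing 0.003% PTU, 0.5% DMSO and 25 μM compound. Dorsal pronephros images taken in agarose-filled 96-well plates were reduced to maximum projections, on which 16 reference points were set by hand in Fiji for a macro to compute distances and angles. Values more than 2 SD from the feature mean were not used.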

| SMILES | glomerular width |
| --- | --- |
| CCC1(c2ccccc2)NC(=O)N(C)C1=O (stereo unspecified) [Mephenytoin] | 0.9232 ± 0.0066 |
| Cc1c(N)c(=O)n(-c2ccccc2)n1C [Ampyrone] | 1.01 ± 0.031 |
| Cc1ncc([N+](=O)[O-])n1CC(C)O (stereo unspecified) [Secnidazole] | 0.9842 ± 0.0045 |
| CCCOc1ccc2[nH]c(NC(=O)OC)nc2c1 [Oxibendazol] | 0.505 ± 0.067 |
| CCc1cc(C(N)=S)ccn1 [Ethionamide] | 0.97628 ± 0.00041 |
| CCCc1nc(C)c2c(=O)nc(-c3cc(S(=O)(=O)N4CCN(CC)CC4)ccc3OCC)[nH]n12 [Vardenafil] | 1.02 ± 0.021 |
| COc1cc(NS(=O)(=O)c2ccc(N)cc2)ncn1 [Sulfamonomethoxine] | 0.946 ± 0.055 |
| Nc1nc(F)nc2c1ncn2[C@@H]1O[C@H](CO)[C@@H](O)[C@@H]1O [Fludarabine] | 0.997 ± 0.061 |
| Oc1c(I)cc(Cl)c2cccnc12 [Clioquinol] | 0.626 ± 0.024 |
| Cc1cccc(C)c1NC(=O)C1CCCCN1C (stereo unspecified) [Mepivacaine hydrochloride] | 1.06 ± 0.058 |
| Nc1cc(-c2ccncc2)c[nH]c1=O [Amrinone] | 1.01 ± 0.036 |
| CC(=O)NCCCS(=O)(=O)O [Acamprosate calcium] | 1.02 ± 0.022 |
| CN1C2CCCC1CC(NC(=O)c1nn(C)c3ccccc13)C2 (stereo unspecified) [Granisetron] | 0.98 ± 0.024 |
| N[C@@H](C(=O)N[C@@H]1C(=O)N2C(C(=O)O)=C(Cl)CC[C@H]12)c1ccccc1 [Loracarbef] | 1.08 ± 0.011 |
| COC(=O)Nc1nc2cc(C(=O)c3ccc(F)cc3)ccc2[nH]1 [Flubendazol] | 0.934 ± 0.034 |
| Nc1nc(=S)c2ncn([C@@H]3O[C@H](CO)[C@@H](O)[C@H]3O)c2[nH]1 [Thioguanosine] | 1.02 ± 0.012 |
